Growth data for eight compounds are collected here from PubChem BioAssay (NCI).

Where “and” joins values, the source holds several entries; their conditions need not be identical. Equal entries are not always repeated. The panel holds about 83,000 compounds, 20% with a hit somewhere; the sample as a whole holds those more often.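 In brief: 96-well plates, 48 h treatment, single concentration, percent growth endpoint.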 Calls of active or inactive are those of the source. How the source made its calls: active means growth percent below 10; inactive means the rest.

What all share (experiment): NCI-60 one-dose screen, 48 h (100 = growth as untreated, 0 = no growth, -100 = all killed)
Conditions in all cases: 10 µM unless noted

The test system of test [1] is SR leukemia.
Test [2] concerns RPMI-8226 leukemia.
For test [3], the system named is OVCAR-8 ovarian.
Test [4] deals with OVCAR-5 ovarian.
For test [5], the system named is OVCAR-4 ovarian.
In test [6] the test system is SK-OV-3 ovarian.
Test [7] relates to IGROV1 ovarian.
Test [8] relates to OVCAR-3 ovarian.
In test [9] the test system is HS 578T breast.
Test [10] deals with NCI/ADR-RES ovarian.
Test [11] relates to T-47D breast.
Test [12] deals with BT-549 breast.
Test [13] has as its system MDA-MB-435 melanoma.
Test [14] deals with SW-620 colon.
The test system of test [15] is MCF7 breast.
Test [16] relates to HCT-116 colon.
In test [17] the test system is HCC-2998 colon.
For test [18], the system named is KM12 colon.
Test [19] relates to MDA-MB-468 breast.

As to `O=C(O)CC1S/C(=N/N=C/c2nc3ccccc3s2)NC1=O` (configuration not stated), the growth in test [1] is 79.8% (inactive); in [2], 88.8% (inactive); in test [3] it was 98.5% (inactive); in test [4], 123% (inactive); in test [5] it was 82.1% (inactive); in [6] it was 122% (inactive). For the same compound, the growth in [7] is 103% (inactive); in [8], 88.4% (inactive); in [9] it was 90.9% (inactive); in test [10], 99.3% (inactive); in [11] it was 85.4% (inactive); in test [12] it was 98.2% (inactive). Further, the growth in test [13] is 102% (inactive); in test [14], 104% (inactive); in [15], 60.9% (inactive); in test [16], 71.1% (inactive); in test [17], 106% (inactive); in test [18], 90.6% (inactive). In addition, the growth in test [19] was 104% (inactive).
With `COC(=O)c1cccc(Oc2ccc(NC(=O)Nc3cc(C(F)(F)F)ccc3F)cc2)c1`, the growth in test [1] is 26.9% (inactive); in [2], 62.8% (inactive); in [3] it was 40.3% (inactive); in test [4] it was 87.1% (inactive); in [5], 55.4% (inactive); in test [6] it was 87.6% (inactive). The growth was 56.7% (inactive) in test [7]; 78.5% (inactive) in test [8]; 4.44% (active) in test [9]; 73.9% (inactive) in test [10]; 47% (inactive) in [11]; 64.7% (inactive) in test [12]. The growth was 92.4% (inactive) in test [13]; 89.7% (inactive) in test [14]; 61.8% (inactive) in test [15]; 60.7% (inactive) in test [16]; 96.9% (inactive) in test [17]; 75.3% (inactive) in test [18]. The growth in test [19] is 71.5% (inactive).
As to `CC1(C)CC(=O)C2=C(C1)OC(N)=C(c1nc3ccccc3[nH]1)C2c1ccc(Cl)cc1` (configuration not stated), the growth is 41.4% (inactive) and 97.8% (inactive) in test [1]; 45.8% (inactive) and 109% (inactive) in test [2]; 69.2% (inactive) and 108% (inactive) in test [3]; 101% (inactive) and 118% (inactive) in test [4]; 57.6% (inactive) and 109% (inactive) in [5]; 111% (inactive) and 108% (inactive) in [6]. Besides, the growth in test [7] was 62.3% (inactive) and 108% (inactive); in test [8], 47.8% (inactive) and 78.4% (inactive); in test [9], 6.8% (active) and 119% (inactive); in [10], 78% (inactive) and 109% (inactive); in test [11] it was 72.3% (inactive) and 117% (inactive); in test [12], 57.5% (inactive) and 123% (inactive). Moreover, the growth in test [13] is 60.5% (inactive) and 109% (inactive); in test [14], 81% (inactive) and 104% (inactive); in test [15], 56.4% (inactive) and 93.7% (inactive); in test [16] it was 63.4% (inactive) and 103% (inactive); in test [17], 76.9% (inactive) and 111% (inactive); in [18], 36.7% (inactive) and 100% (inactive). Besides, the growth in [19] was 47.3% (inactive) and 103% (inactive).
Regarding `O=c1[nH]c2ccccc2cc1CSc1ccccc1Nc1nccc(-c2ccc3c(c2)OCO3)n1`, the growth in [1] was 103% (inactive); in [2] it was 92.2% (inactive); in test [3], 46.8% (inactive); in [4] it was 99.5% (inactive); in test [5], 25.4% (inactive); in test [6] it was 82.7% (inactive). In addition, the growth in [7] is 99.2% (inactive); in test [8] it was 83.9% (inactive); in [9], 34.7% (inactive); in test [10], 53.1% (inactive); in [11] it was 83.6% (inactive); in test [12], 67.6% (inactive). The growth in test [13] was 98.8% (inactive); in [14], 93.2% (inactive); in test [15] it was 69.2% (inactive); in test [16], 93.2% (inactive); in test [17], 116% (inactive); in test [18] it was 99.3% (inactive). In test [19], the growth is 84.4% (inactive).
In the case of `CCc1ccc(SC2c3cc(OC)ccc3Oc3nc(N)c(C#N)c(N)c32)cc1` (configuration not stated), the growth is -62% (active) in test [1]; -15.6% (active) in [2]; 0.0543% (active) in [3]; -4.3% (active) in test [4]; -13.3% (active) in [5]; -23.3% (active) in [6]. For the same compound, the growth was -69.6% (active) in [7]; -48.3% (active) in [8]; -40.5% (active) in test [9]; 0.784% (active) in test [10]; -52% (active) in test [11]; -67.8% (active) in test [12]. Besides, the growth was -22.1% (active) in [13]; -42.9% (active) in test [14]; -45.4% (active) in test [15]; -96% (active) in test [16]; -48.3% (active) in test [17]; -17.7% (active) in test [18]. Also, the growth in [19] is -78.8% (active).
Turning to `COc1ccc(CCC2NCCc3c(Br)c4c(c(OC)c32)OCO4)cc1` (configuration not stated), the growth in test [1] was -6.62% (active); in [2], 11% (inactive); in [3] it was 27.9% (inactive); in [4], 11.6% (inactive); in test [5], 42.4% (inactive); in [6] it was 28.8% (inactive). In addition, the growth in test [7] is 1.92% (active); in test [8], 1.09% (active); in [9], 8.95% (active); in test [10], -13.9% (active); in [11], 31.2% (inactive); in test [12] it was -19% (active). Besides, the growth in test [13] was -64.5% (active); in test [14], 2.69% (active); in test [15], 3.82% (active); in test [16], 4.11% (active); in [17], -23.2% (active); in test [18], 3.9% (active). Also, the growth in test [19] is -18.1% (active).
Regarding `CCc1ccccc1NC(=O)N/C(N)=N/c1nc2ccccc2s1`, the growth in test [1] was 7.38% (active); in test [2], 15.7% (inactive); in test [3] it was -26.6% (active); in test [4], 0.307% (active); in [5], 16.7% (inactive); in test [6], 7.32% (active). Besides, the growth in test [7] is 20% (inactive); in test [8] it was -30.2% (active); in [9], 27.1% (inactive); in test [10], -30.4% (active); in test [11], 55.8% (inactive); in test [12] it was -12% (active). Besides, the growth is -46.7% (active) in [13]; 21.3% (inactive) in test [14]; 11% (inactive) in [15]; -26.2% (active) in [16]; 3.52% (active) in [17]; -3.54% (active) in [18]. The growth in [19] was -21.2% (active).
Turning to `Cc1nc2sccn2c1-c1nnc(SCc2ccccc2)o1`, the growth was 87.5% (inactive) in [1]; 79.1% (inactive) in test [2]; 96.5% (inactive) in test [3]; 90.2% (inactive) in test [4]; 79.8% (inactive) in [5]; 97.9% (inactive) in [6]. The growth in [7] was 92% (inactive); in [8] it was 117% (inactive); in test [9], 107% (inactive); in [10], 78.1% (inactive); in [11] it was 74.5% (inactive); in [12], 119% (inactive). Further, the growth in test [13] is 97.4% (inactive); in test [14], 105% (inactive); in [15] it was 74.2% (inactive); in [16] it was 91.6% (inactive); in test [17], 103% (inactive); in test [18], 98.5% (inactive). For the same compound, in [19], the growth is 52% (inactive).
